Our source for the outcome values is PubChem BioAssay AID1347431 (National Center for Advancing Translational Sciences (NCATS), 2020).

SMILES strings stand for the structures. Fewer than 10 of roughly 1,200 compounds were called active. Calls come from the whole dose curve; as a rule, active = well fitted curve in the direction sought with a large enough effect; inconclusive = small, poorly fitted or top-dose-only effect, or another doubt; inactive = no such curve, though single readings can be large or run the other way. A selection follows.

The test in a line: Confirmatory qHTS assay for inhibitors of Activation Induced Cytidine Deaminase (AID): UDG signals. The following applies: UDG coupled enzyme activity counter-screen; series mostly up to 115 µM. In outline: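 UDG readout, a counterscreen: AID (1 uM, 4/3x) plus UDG (2 U/mL, 4/3x) preincubated 10 min with compound (7.32 nM - 114 uM final), then 4 h with DJC20/DJC23 substrates at room temperature; NaOH added, fluorescence read at 560/665 nm.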
In the case of `CCn1c(=O)c2cc(C(=O)NCCCN(C)Cc3ccccc3)sc2c2ccccc21`, the compound was called inactive.
As for `COc1ccc(CCNC(=O)c2cc(Nc3cc(C)cc(C)c3)nc3ccccc23)cc1OC`, the result was inactive.
The result for `Cc1ccc(-c2nc3nc(C)cc(C)n3c2Nc2ccc3c(c2)OCCO3)cc1` reads “inactive”.
As to `Cc1ccc(C)c(N2CCN(C(=O)c3cc(S(=O)(=O)N4CCCCC4)cn3C)CC2)c1`, the compound was called inactive.
The result for `Cc1cc(C)c(NC(=O)CCCn2c(C)c3cnn(-c4ccccc4)c(=O)c3c2C)c(C)c1` reads “inactive”.
In the case of `CCOC(=O)c1ccc(-n2c(N)c(C(=O)OC)c3nc4ccccc4nc32)cc1` it was “inactive”; in that of `Cc1ccc(C(=O)c2cn(Cc3ccccc3)c3ccccc3c2=O)cc1`, “inactive”.
The result for `COc1cccc(-c2nc3cc(NC(=O)c4ccc(C)c([N+](=O)[O-])c4)ccc3o2)c1` reads “inactive”; that for `Cc1ccc2c(c1)-c1c(cnn1CC(=O)N1CCN(c3cccc(C(F)(F)F)c3)CC1)CO2`, “inactive”.
With `O=C(CC1N=C2c3ccccc3N=C(SCc3ccccc3F)N2C1=O)NCc1ccc2c(c1)OCO2` (centres undefined), the outcome was inactive.
`Cc1nn(C(=O)c2ccccc2)c(C)c1Sc1ccc(Cl)cc1`: the outcome was inactive.
The result for `Cc1ccc(C)c(NC(=O)CSc2nccn2-c2cccc(C)c2C)c1` reads “inactive”; that for `O=C(c1cccc(Cl)c1)N(Cc1ccco1)Cc1ccccc1Cl`, “inactive”.
The result for `Cc1cccc(-c2nnc(SCC(=O)N3CCCc4ccccc43)o2)c1` reads “inactive”; that for `CCc1ccccc1NC(=O)[C@H](Cc1ccccc1)N1Cc2ccccc2C1=O`, “inactive”.
The result for `COc1ccc(Cn2cc(C(=O)c3ccc(OC)cc3)c(=O)c3cc4c(cc32)OCCO4)cc1` reads “inactive”; that for `Cc1cc(C)c2c(CC(=O)N(Cc3ccc(Cl)cc3)Cc3ccco3)coc2c1`, “inactive”.
`Cc1ccc(N(Cc2cccs2)C(=O)c2ccccc2)cc1`: the compound was called inactive.
In the case of `COc1ccc(Nc2cc(C)c3cc(NC(=O)COc4cccc(C)c4)ccc3n2)cc1` it was “inactive”; in that of `CCN(C(=O)c1cc2cc3ccc(OC)cc3nc2o1)c1cccc(C)c1`, “inactive”; in that of `COc1ccc(-c2cn3c(n2)sc2cc(C(=O)NCCCN4CCCCC4)ccc23)cc1`, “inactive”.
The result for `COc1ccc(CCNC(=O)CS(=O)Cc2nc(-c3ccc(C)cc3)oc2C)c(OC)c1` (centres undefined) reads “inactive”; that for `COc1ccc(Cl)cc1NC(=O)CSc1nc(=O)n(Cc2ccco2)c2c1CCC2`, “inactive”.
The result for `COc1ccc(C(=O)c2cn(Cc3ccccc3F)c3cc4c(cc3c2=O)OCCO4)cc1OC` reads “inactive”.
